PubChem BioAssay (NCI)
This is part of a sample that, as a whole, favours compounds with a hit. Of some 79,000 tested, about 15% had one in any assay. Values without a mark were called inactive. Activity calls are given as the source filed them. Rule as the data show it: active = growth inhibition above about 70%; inactive = the rest.

Columns and labels:
[1] = NCI Yeast Anticancer Drug Screen. Data for the rad50 strain (AID 155);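 also: 0% = growth of vehicle-only cultures of the same strain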; conditions: S. cerevisiae rad50 strain growth inhibition, hits give high values
In short: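 Yeast carrying a defined DNA repair defect were exposed to test compounds, and growth was compared with vehicle-treated controls to give percent inhibition.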

[2] = NCI Yeast Anticancer Drug Screen. Data for the mec2-1 strain (AID 157); conditions: S. cerevisiae mec2-1 strain, hits give high values
In short: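 Readout is yeast growth inhibition, normalised to vehicle-treated controls, in the mec2-1 strain exposed to compound.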

[3] = NCI Yeast Anticancer Drug Screen. Data for the sgs1 mgt1 strain (AID 161);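 also: 0% = growth of cultures given vehicle only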; conditions: S. cerevisiae sgs1 mgt1 strain, hits give high values
In short: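 Compounds are added to genetically altered yeast, and growth is compared with cultures given vehicle alone to give percent inhibition.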

[4] = NCI Yeast Anticancer Drug Screen. Data for the cln2 rad14 strain (AID 165);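 also: 0% = growth equal to vehicle treated cultures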; conditions: S. cerevisiae cln2 rad14 strain, hits give high values
In short: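 Relative to vehicle controls, growth inhibition of compound-treated cln2 rad14 yeast was recorded.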

[5] = NCI Yeast Anticancer Drug Screen. Data for the bub3 strain (AID 167); conditions: S. cerevisiae bub3 mutant strain, hits give high values
In short: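 Compounds were applied to a genetically altered yeast strain carrying a cell-cycle control defect. Growth inhibition was scored against vehicle-treated controls.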

[6] = NCI Yeast Anticancer Drug Screen. Data for the mlh1 rad18 strain (AID 175); conditions: S. cerevisiae mlh1 rad18 strain growth inhibition, hits give high values
In short: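 Test agents were incubated with a yeast strain of defined genotype (DNA damage repair defect). Inhibition of growth was derived by comparison with vehicle-exposed cultures.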

[7] = at 5.0 µM (retest, dose inferred, filed as 0.5)
[8] = at 50.0 µM (retest, dose inferred, filed as 5.0)

| Structure (SMILES) | growth inhibition [1, 7] [%] | growth inhibition [1, 8] | growth inhibition ([1]; at 50.0 µM) | growth inhibition [2, 7] [%] | growth inhibition [2, 8] | growth inhibition ([2]; at 50.0 µM) | growth inhibition [3, 7] | growth inhibition [3, 8] | growth inhibition ([3]; at 50.0 µM) | growth inhibition [4, 7] | growth inhibition [4, 8] | growth inhibition ([4]; at 50.0 µM) | growth inhibition [5, 7] | growth inhibition [5, 8] | growth inhibition ([5]; at 50.0 µM) | growth inhibition [6, 7] [%] | growth inhibition [6, 8] | growth inhibition ([6]; at 50.0 µM) |
| --- | --- | --- | --- | --- | --- | --- | --- | --- | --- | --- | --- | --- | --- | --- | --- | --- | --- | --- |
| CCCCCCCCCCCCCCCCCCOS(=O)(=O)O (tested in a mixture with another compound) | 1 | 63% | 56.4% | -35 | 76% (active) | 56.6% | -12% | 60% | 68.7% | -30% | 49% | 42.5% | -31% | 77% (active) | 67.5% | -27 | 80% (active) | 57.5% |
| C#Cc1cccc(N2C(=O)CCC2=O)c1 | 36 | 44% | 91.7% (active) | 48 | 43% | 93.6% (active) | 99% (active) | 99% (active) | 94.1% (active) | 97% (active) | 99% (active) | 91.2% (active) | 100% (active) | 97% (active) | 92.3% (active) | 42 | 40% | 91.8% (active) |
| Cc1nc(C(N)=S)sc1/C(CC(=O)C(=O)Nc1cccc2ccc(O)cc12)=N\NC(=O)c1ccncc1 | 25 | 31% | 21.8% | 16 | 18% | 7.5% | 9% | 28% | -4.85% | 14% | 33% | -10.8% | 32% | 29% | 13.1% | 14 | 35% | 16.4% |
| Cc1cnc2c(c1C)C(=O)c1ccccc1C2=O | 27 | 92% (active) | 64.4% | 26 | 88% (active) | 50.2% | 27% | 81% (active) | 87% (active) | 27% | 75% (active) | 83.1% (active) | 32% | 91% (active) | 84.1% (active) | 26 | 92% (active) | 89.3% (active) |
| CCCCCCCCCCCCCCCCCCSSCCCCCCCCCCCCCCCCCC | 1 | -3% | 36.1% | 1 | 4% | 14.9% | -3% | -3% | -0.8% | -4% | 4% | 80.9% (active) | 2% | 1% | 15.6% | -3 | -7% | -16.1% |
| CCCCCCCCN(CCCCCCCC)CC(O)c1cc2c(c3ccccc13)CCCC2 (configuration not stated) | 10 | 95% (active) | 99.2% (active) | 8 | 96% (active) | 99.4% (active) | 25% | 96% (active) | 99.3% (active) | 13% | 94% (active) | 99.2% (active) | 28% | 95% (active) | 98.8% (active) | 11 | 96% (active) | 98.8% (active) |
| CCN(CC)CCNc1ccc2nnn3c4ccccc4c(=O)c1c23 | -2 | 63% | 30.8% | -31 | 21% | 17.7% | 0% | -4% | 9.3% | -1% | 39% | 21.1% | -10% | 19% | 10.2% | -1 | -3% | 81.2% (active) |
| Cc1c(-c2ccccc2)ccnc1/C=N/NS(=O)(=O)c1ccccc1 | 0 | -4% | 42% | -1 | 15% | 22.9% | 4% | 38% | 82% (active) | -3% | -6% | 35.3% | -8% | -3% | 39.1% | -3 | 28% | 52.2% |
| Cc1ccc(S(=O)(=O)C(C#N)(CCC(=O)/C=C/c2ccccc2)CCC(=O)/C=C/c2ccccc2)cc1 | 1 | 6% | 16.2% | -4 | 35% | 2.35% | 2% | -2% | 26.9% | 3% | 4% | 77.3% (active) | -3% | -2% | -9.3% | 1 | -28% | 20% |
